This is a sample that favours compounds with a hit; in the whole collection about 22% have one here.
CYP2C19 activ – human CYP2C19 activators, primary screen, biochemical, luminescence | recombinant CYP2C19, luciferin-H EGE luminescence; hits give high values; 0 = fully inhibited enzyme, 1 = untreated enzyme | activation factor at 5 µM | 96,000 tested, under 10 active | AID 1025, 2008;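 active = activation factor of at least 2 at 5 µM in the primary screen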;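 also: 0 = wells with 2.5 mM tranylcypromine and 1 = vehicle-only wells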
Target sequence (P33261 whole entry, looked up): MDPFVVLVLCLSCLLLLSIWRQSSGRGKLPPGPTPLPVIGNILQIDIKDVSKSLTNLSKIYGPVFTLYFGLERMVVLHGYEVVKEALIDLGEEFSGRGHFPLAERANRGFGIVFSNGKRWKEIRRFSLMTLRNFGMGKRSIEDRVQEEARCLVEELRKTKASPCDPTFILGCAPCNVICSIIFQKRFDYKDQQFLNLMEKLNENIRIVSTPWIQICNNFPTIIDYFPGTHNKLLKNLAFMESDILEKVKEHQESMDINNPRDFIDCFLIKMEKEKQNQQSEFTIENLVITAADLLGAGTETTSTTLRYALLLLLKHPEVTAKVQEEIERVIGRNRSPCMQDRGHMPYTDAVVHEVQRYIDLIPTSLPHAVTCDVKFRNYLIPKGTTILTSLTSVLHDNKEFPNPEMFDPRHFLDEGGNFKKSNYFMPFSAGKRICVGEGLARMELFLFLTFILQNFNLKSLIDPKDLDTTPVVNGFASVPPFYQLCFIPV
E-sel TNF inh – E-selectin induction blockers in HUVEC – imaging, immunofluorescence, high content, primary screen; inhibition, % at 2 µM; HUVEC TNFa-induced E-selectin immunofluorescence; 120,000 compounds, 0.71% hits;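 active = inhibition above the batch mean plus 3 SD, and confirmed as a hit on visual image review, cut at about 43% in these data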;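 also: 0% = TNF-stimulated DMSO wells and 100% = unstimulated control wells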
CYP2C9 activ – human CYP2C9 activators, primary screen, biochemical, luminescence | Cytochrome P450 2C9 (Homo sapiens), P11712 | recombinant CYP2C9, luciferin-H conversion; hits give high values; factor 1 = untreated enzyme, 0 = blocked | activation factor at 5 µM | 96,000 compounds, 1.4% hits | AID 1024, 2008;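 active = activation factor of 2 or more for CYP2C9 at a 5 µM dose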;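 also: 0 = sulfaphenazole-blocked wells and 1 = vehicle-only wells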
CYP2C19 inh – blockers of cytochrome P450 2C19 activity – biochemical, luminescence, ADME assay, primary screen; P33261; CYP2C19 Supersomes, luciferin-H EGE luminescence, 30 min; inhibition, % at 5 µM; 96,000 compounds, 21% hits; AID 778, 2007;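 active = CYP2C19 inhibition above a set limit at 5 µM in the primary screen, cut at about 50% in these data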;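 also: plate controls were negative control wells for no effect and 2.5 mM tranylcypromine positive control for full effect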
F-actin modifier – modifiers of F-actin cytoskeleton organization, primary screen, imaging, HUVEC, phalloidin staining, high-content imaging | HUVEC TNFa F-actin phalloidin imaging | inhibition, % at 2 µM | 91,000 compounds, 0.18% hits | AID 836, 2007;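 active = inhibition above the batch mean plus 3 SD and confirmed as a hit by visual image inspection, cut at about 30% in these data, passing the limit was not always enough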
CYP2C9 inhib – blockers of cytochrome P450 2C9 activity – biochemical, luminescence, ADME assay, primary screen | P11712 | CYP2C9 Supersomes, luciferin-H conversion | inhibition, % at 5 µM | 96,000 compounds, 20% hits | AID 777, 2007;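 active = blocking of liver enzyme CYP2C9 beyond about 50% at 5 µM, limit read from the data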
An asterisk follows results filed as active; x = no result given.

SMILES	CYP2C19 activ	E-sel TNF inh	CYP2C9 activ	CYP2C19 inh	F-actin modifier	CYP2C9 inhib
CCCN1C(=O)/C(=C/c2ccco2)SC1=Nc1ccc(OC)cc1	0.9	-12	0.7	10	13	28
CCOC(=O)c1c(NC(=O)CSc2nncs2)sc(C)c1-c1ccccc1	x	-33	x	x	x	x
N#Cc1c(/N=C/c2ccc(Br)s2)sc2c1CCC2	x	-16	x	x	-7	x
NC(=O)C1=NOC(CNc2ncc(C(F)(F)F)cc2Cl)C1 (stereo not given)	0.9	-12	2.7*	10	9	-171
COc1cc(SC)ccc1C(=O)OCC(=O)NC1CCCC1	x	-11	x	x	x	x
COc1ccc(/C(C)=N/NS(=O)(=O)c2ccccc2)c(OC)c1	x	0	x	x	x	x
O=C(COc1ccc(Cl)cc1Cl)Nc1ccc(S(=O)(=O)NC2=NCCCCC2)cc1	x	4	x	x	x	x
Cc1cc(SCc2cc(=O)[nH]c3ccccc23)nc2ccccc12	1.1	64*	1	-6	-2	-1
CC1CCCCC1NC(=O)COn1nnc2ccc(Cl)cc21 (stereo not given)	0	-31	1.9	98*	15	-85
CCOC(=O)N1CCN(c2ccc(S(=O)(=O)N(Cc3ccccc3)Cc3ccccc3)cn2)CC1	1	x	0.5	4	11	48
O=C(NCCC1=CCCCC1)C1CC(=O)N(C2CCCCC2)C1 (stereo not given)	1	-15	0.9	0	22	10
O=C1CS/C(=N/N=C2CCCC2)N1	x	-25	x	x	x	x
Cn1c(SCC(=O)NC(=O)NCc2ccco2)nnc1-c1ccccc1	0.9	2	0.9	6	27	13
Cc1occc1-c1nnc(SCC(=O)Nc2ccc(F)cc2)n1Cc1ccccc1	0.7	-12	0.3	26	18	72*
CCOc1ccc(NC(=O)c2ccc(NC(=O)c3cn4c5c(c(N6CCN(C)CC6)c(F)cc5c3=O)OCC4C)cc2)cc1 (stereo not given)	x	17	x	x	x	x
COC(=O)Cc1cc(=O)n2[nH]c(SC)nc2n1	0.8	8	0.4	22	-2	64*
COc1ccc(OC)c(NS(=O)(=O)c2cccs2)c1	x	8	x	x	x	x
O=C1c2ccccc2C(=O)N1CCc1nc2ccccc2c(=O)n1Cc1ccco1	0.1	x	0.2	93*	-11	80*
CC1Cc2cc(-c3csc(NC(=O)Cc4cccs4)n3)ccc2N1S(C)(=O)=O (stereo not given)	0.2	x	0.1	77*	2	92*
COc1ccccc1N1CCN(Cc2cccs2)CC1	0.1	x	0.6	94*	5	36
O=S(=O)(NCCSc1ccc(Cl)cc1)c1ccc(F)cc1	0.6	1	0.4	37	7	57*
O=C(Nc1nccs1)C1CCCN1S(=O)(=O)c1ccc(Cl)cc1 (stereo not given)	0.5	x	0.3	48	-11	69*
COc1ccc(-n2c(SCC(=O)Nc3ccc4c(c3)OCO4)nc3c(c2=O)SCC3)cc1	0.6	x	0.4	41	-1	58*
Cc1ccc(-c2c(C#N)c(N)nc3c2CCCCC3)o1	0.5	-41	0.5	53*	x	50*
O=C(C1CCCCC1)N1CCc2ccccc21	x	1	x	x	x	x
SMILES	CYP2C19 activ	E-sel TNF inh	CYP2C9 activ	CYP2C19 inh	F-actin modifier	CYP2C9 inhib
Nc1nc(SCc2ccccc2)ns1	0.9	1	1.1	6	8	-13
Cn1c(C(=O)N(Cc2ccccc2)Cc2cccs2)cc2sccc21	0.5	-25	0.3	47	2	73*
Cc1ccc(C(=O)COC(=O)c2n[nH]c(=O)c3ccccc23)cc1	0.7	4	0.8	26	11	21
CC(=O)Nc1nc(=S)ss1	1.1	-3	0.9	-10	0	12
O=C(c1cc2ccccc2o1)N1CCN(c2ccccc2Cl)CC1	0.6	x	0.6	44	6	44
CC12CCC(C/C1=N/NC(=O)COc1ccccc1Cl)C2(C)C (stereo not given)	x	-16	x	x	x	x
COC(=O)c1ccc(CSc2nc(C)nc3sc(C)c(C)c23)o1	0.7	x	1	32	0	4
O=C1C2C3C=CC(C3)C2C(=O)N1CCc1ccccc1 (stereo not given)	0.1	10	0.7	90*	6	35
CCOC(=O)CN(C(=O)CSc1nnc2c(n1)[nH]c1ccc(F)cc12)c1ccccc1	0	5	0.3	100*	-15	75*
CCCN(C(=O)Cn1ncc2c(=O)oc3ccccc3c21)c1cccc(C)c1	0.6	9	0.4	36	1	60*
S=C1NC(c2ccccc2)N2C(=S)NC(c3ccccc3)N12 (stereo not given)	0.1	-37	0.2	94*	x	78*
CCOc1ccccc1NC(=O)COn1nnc2ccc(Cl)cc21	0.4	-3	1.3	56*	-15	-26
Cc1ccccc1-c1nnc(SCC(=O)NC2CCCCC2)o1	x	-20	x	x	-2	x
COc1ccc(S(=O)(=O)Nc2cc(Cl)ccc2OC)cc1	0	x	0.6	99*	-18	38
O=c1c2ccccc2nc(N2CCN(c3ccccc3)CC2)n1Cc1ccccc1	0.7	4	0.3	30	-16	71*
CCOC(=O)c1nc(NCCc2ccccc2)sc1C	x	-14	x	x	x	x
COC(=O)c1cccc(C(=O)Nc2ccc(C)cc2Br)n1	0.8	-9	0.5	22	-5	54*
CC1CC(C)CN(C(=O)COC(=O)CNS(=O)(=O)/C=C/c2ccccc2)C1 (stereo not given)	0.9	19	1	10	12	0
O=c1c(Cc2ccc(Cl)cc2Cl)c(O)ccn1Cc1ccc(Cl)cc1	0.5	x	0.9	54*	10	13
COc1ccc(S(=O)(=O)N(CCc2ccccc2)CC(=O)O)cc1OC	1.1	-22	0.8	-7	-18	16
O=C(COc1ccccc1)NCC(=O)Nc1ccc(S(=O)(=O)NCc2ccco2)cc1	1.1	-10	0.4	-8	-8	57*

Compound activity as filed in PubChem.
